Compound activity from PubChem BioAssay.
PPC-1+TRAIL kill: compounds killing PPC-1 cancer cells with TRAIL present, primary screen, TRAIL potentiator project, ATPLite luminescence, uHTS | PPC-1 cells + TRAIL, ATPLite viability luminescence | cell killing (% activity), % at 4 µM or 5 µM | 220,000 compounds, 0.41% hits;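 active = cell killing above 50% in the first pass at 4 µM, then a duplicate retest at 5 µM averaging 50% or more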;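 note: plate controls were cells with TRAIL plus DMSO for no effect and medium-only wells lacking cells for full effect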
C8 TRAIL sens: viability loss with TRAIL in NB7+C8 cells, primary screen, TRAIL sensitizer project, cell-based, ATPlite luminescence; inhibition (viability loss, TRAIL sensitization), % at 10 µM; 360,000 compounds, 1% hits; AID 624354, 2012;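 active = compounds causing at least 50% loss of cell viability in the single-dose screen, relative to plate controls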
Platelet DG rel: inhibitors of platelet dense granule secretion, primary screen, cell-based, MLPCN, human platelets | human platelet-rich plasma, SFLLRN dense granule ATP release, luminescence | 300,000 compounds, 0.22% hits | inhibition, %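 (compounds screened at 7.5 µM in platelet-rich plasma)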;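 active = mean replicate score, as percent of positive control, at or above 50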
TROY NFkB inh: inhibitors of TROY-driven NF-kB signaling, primary screen, Q293 LMP1-TROYcd cells, NF-kB luciferase, uHTS | AID 1347056, 2019 | Q293 LMP1-TROYcd NF-kB luciferase reporter, 4 h | 360,000 compounds, 0.98% hits | inhibition, % at 10 µM;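 active = compounds whose plate-normalised and pattern-corrected inhibition of the luciferase reporter signal at the single screening dose is 50% or more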
HSP90 inh: HSP90 inhibitors, primary screen, cell lysate, luminescence; Rabbit reticulocyte lysate, luciferase refolding luminescence, 3 h; Heat shock protein HSP 90 (rabbit reticulocyte lysate; luciferase refolding); inhibition, % at 5.6 µM; 290,000 compounds, 0.91% hits;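 active = inhibition above the screen-wide mean plus 3 SD, computed separately per campaign, cut at about 16% in these data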;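 note: 0% = DMSO wells and 100% = 60 µM geldanamycin wells; inhibitors lower the luminescence because luciferase stays unfolded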
TWEAK-Fn14 inh: inhibitors of TWEAK-Fn14 signaling, primary screen, luciferase reporter cells, uHTS | TWEAK-stimulated Fn14 reporter cells, luciferase luminescence, 8 h | inhibition, % at 10 µM | 360,000 compounds, 2% hits; in the data active = inhibition above about 50%
Active calls of the source: *; ! = a repeat was not active. In the library only some 3.5% were active in any assay of this set; here they are far more common.

For CC(=O)c1ccccc1NC(=O)c1ccc2c(c1)NC(=O)C(C)S2 (stereo not given) the results were C8 TRAIL sens 28, Platelet DG rel -10, TROY NFkB inh -16 and TWEAK-Fn14 inh -5.
Screening CC(=O)NNc1ncnc2c1cnn2-c1ccc(C)c(Cl)c1 returned PPC-1+TRAIL kill 29, C8 TRAIL sens -16, Platelet DG rel -8, TROY NFkB inh 61*, HSP90 inh 3 and TWEAK-Fn14 inh 73*.
Clc1ccc(-c2nc3ccccn3c2CN2CCCCC2)cc1 was read as PPC-1+TRAIL kill -3, C8 TRAIL sens -4, Platelet DG rel 4, TROY NFkB inh 55*, HSP90 inh 2 and TWEAK-Fn14 inh 83*.
`O=C(NCC(=O)N1CCN(c2ccc(C(F)(F)F)cn2)CC1)c1ccc(Br)o1` gave C8 TRAIL sens 12, TROY NFkB inh 12 and TWEAK-Fn14 inh 0.
COc1ccc(Cn2nnnc2C(C(C)C)N(Cc2ccco2)Cc2cccs2)cc1 (stereo not given) was read as PPC-1+TRAIL kill 9, C8 TRAIL sens 4, Platelet DG rel 4, HSP90 inh 5 and TWEAK-Fn14 inh 80*.
CSc1ccccc1NC(=O)CN(C)CC(=O)c1c(C)[nH]c2ccccc12 was read as C8 TRAIL sens -1, TROY NFkB inh 0 and TWEAK-Fn14 inh 0.
Cc1ccc(OCC(O)CNC2CCCC2)c(C)c1 (stereo not given) was read as C8 TRAIL sens 8, Platelet DG rel -3, TROY NFkB inh -10, HSP90 inh -2 and TWEAK-Fn14 inh -6.
`CN(c1ccccc1)S(=O)(=O)c1cccc(C(=O)NCCc2ccc(O)c(O)c2)c1` gave PPC-1+TRAIL kill 2, C8 TRAIL sens 28, Platelet DG rel 2, TROY NFkB inh 56*, HSP90 inh 0 and TWEAK-Fn14 inh 39.
Screening Nc1c(C(=O)N2CCOCC2)sc2nc3c(cc12)CCCC3 returned C8 TRAIL sens 57*, Platelet DG rel -3, TROY NFkB inh 29, HSP90 inh 3 and TWEAK-Fn14 inh 0.
Screening CNS(=O)(=O)c1cn(CC(=O)NCc2cccc(OC)c2)cc1S(=O)(=O)NC returned C8 TRAIL sens -9, Platelet DG rel 20, TROY NFkB inh 15, HSP90 inh -3 and TWEAK-Fn14 inh 26.
`CN1C(=O)CC(c2ccco2)Sc2ccccc21` (stereo not given) gave PPC-1+TRAIL kill 10, C8 TRAIL sens -1, Platelet DG rel -3, TROY NFkB inh -32, HSP90 inh -2 and TWEAK-Fn14 inh 2.
For O=C(Nc1ccccc1)C1CCCN1/C=C/C(=O)C(F)(F)F (stereo not given) the results were PPC-1+TRAIL kill 5, C8 TRAIL sens 5, Platelet DG rel 1, TROY NFkB inh -2, HSP90 inh -4 and TWEAK-Fn14 inh -5.
Nc1nc2ccccc2cc1C(=O)NCCCCc1ccccc1 was read as C8 TRAIL sens 6, TROY NFkB inh 14 and TWEAK-Fn14 inh 53*.
Screening O=C(NCc1ccccc1F)C1CCN(C(=O)Nc2ccc(F)cc2)CC1 returned C8 TRAIL sens 11, Platelet DG rel -7, TROY NFkB inh -17, HSP90 inh -1 and TWEAK-Fn14 inh 99*.
Screening CC(C)COc1ccc(-c2nnc(-c3ccco3)o2)cc1 returned PPC-1+TRAIL kill 16, C8 TRAIL sens 30, Platelet DG rel 9, TROY NFkB inh -12, HSP90 inh 8 and TWEAK-Fn14 inh 57*.
For CCCCN(C=O)c1c(CC)nc2ccc(C(=O)NCCOc3ccc(OC)cc3)cn12 the results were C8 TRAIL sens 3, TROY NFkB inh 6 and TWEAK-Fn14 inh -24.
Screening CCc1c(OC(C)=O)c2ccccc2n(C)c1=O returned PPC-1+TRAIL kill 14, C8 TRAIL sens 5, Platelet DG rel 7, TROY NFkB inh -38, HSP90 inh -3 and TWEAK-Fn14 inh 11.
Cc1cc(N2C(=O)C(O)=C(C(=O)c3ccc(C)o3)C2c2ccc([N+](=O)[O-])cc2)no1 (stereo not given) was read as C8 TRAIL sens 0, Platelet DG rel 25, TROY NFkB inh 4, HSP90 inh -8 and TWEAK-Fn14 inh 2.
Nc1nc(N)c2cc(S(=O)(=O)c3cccc(C(F)(F)F)c3)ccc2n1 was read as C8 TRAIL sens 73*, TROY NFkB inh 22 and TWEAK-Fn14 inh 18.
CC(O)c1nc2ccccc2n1CCCc1ccccc1 (stereo not given) was read as C8 TRAIL sens 5, Platelet DG rel 3, TROY NFkB inh 0, HSP90 inh 1 and TWEAK-Fn14 inh 9.
`O=C(CCN1C(=O)/C(=C/c2ccc(F)cc2)SC1=S)Nc1cc([N+](=O)[O-])ccc1O` gave C8 TRAIL sens 0, Platelet DG rel -1, TROY NFkB inh 49, HSP90 inh -7 and TWEAK-Fn14 inh -2.
`CN1CCN(c2ncnc3c2cnn3-c2ccc(Cl)cc2)CC1` gave PPC-1+TRAIL kill 6, C8 TRAIL sens 23, Platelet DG rel 26, TROY NFkB inh 80*, HSP90 inh 42* and TWEAK-Fn14 inh 76*.
For O=C(Nc1ccccc1Oc1ccccc1)c1cc([N+](=O)[O-])ccc1Cl the results were PPC-1+TRAIL kill 15, C8 TRAIL sens -5, Platelet DG rel -6, TROY NFkB inh -17, HSP90 inh 2 and TWEAK-Fn14 inh 54*.
Oc1ccc(/C=N/Nc2nc(-c3cccnc3)nc3ccccc23)c(O)c1 was read as PPC-1+TRAIL kill 16, C8 TRAIL sens 55*, Platelet DG rel 12, TROY NFkB inh -24, HSP90 inh 5 and TWEAK-Fn14 inh -17.
Cc1n[nH]c(C)c1S(=O)(=O)Nc1ccc2c(c1)OCCO2 was read as PPC-1+TRAIL kill 27, C8 TRAIL sens -9, Platelet DG rel -2, TROY NFkB inh 63*, HSP90 inh 5 and TWEAK-Fn14 inh 82*.
Screening COc1cc(/C=N/O)ccc1OCc1ccc(Cl)cc1 returned PPC-1+TRAIL kill 4, Platelet DG rel 3 and HSP90 inh -3.
Screening Cc1ccc(Nc2nc3nonc3[nH]c2=O)cc1Cl returned PPC-1+TRAIL kill 14, C8 TRAIL sens 21, Platelet DG rel -2, TROY NFkB inh 41, HSP90 inh 2 and TWEAK-Fn14 inh 59*.
For COc1ccc(-c2cc(C(=O)N/N=C/c3cc(OC)c(OC)cc3OC)c3ccccc3n2)cc1 the results were C8 TRAIL sens 28, Platelet DG rel 15, TROY NFkB inh -21 and TWEAK-Fn14 inh 23.
